Data as given in the supplement of paper PMC10849652.
Of roughly 8,800 targets only a part is listed; those with a hit were picked by preference. About 0.5% of all pairs of compound and target were hits. Values without a mark were called inactive.

What was measured:
Test in all cases: log2 fold change, soluble protein after heating vs DMSO (PISA); higher = thermal stabilisation; K562 lysate, 10 uM; active = over 0.2 and 3.5 SD of the protein, either way, in both replicates (recomputed)
lapatinib = compound: CS(=O)(=O)CCNCc1ccc(-c2ccc3ncnc(Nc4ccc(OCc5cccc(F)c5)c(Cl)c4)c3c2)o1 [lapatinib]
Procedure, shortened: (§1)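 To prepare the extract, K562 pellets were dounce-homogenised in PBS pH 7.4 with 1 mM MgCl2, giving crude material at 1 mg/mL protein. This was treated with 10 μM compound for 30 min, then heated in aliquots for 3 min over 48°C-58°C before pooling and addition of NP-40 to 0.5% at 4°C. Centrifugation at 21,000xg for 90 min left soluble protein in the supernatant, which TMTpro 16plex LC-MS/MS quantified with equalised channel sums. Results are log-two fold changes in thermal stability compared with solvent controls, from duplicates.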

pictilisib = compound: CS(=O)(=O)N1CCN(Cc2cc3nc(-c4cccc5[nH]ncc45)nc(N4CCOCC4)c3s2)CC1 [pictilisib]
Procedure, shortened: as §1

crizotinib = compound: C[C@@H](Oc1cc(-c2cnn(C3CCNCC3)c2)cnc1N)c1c(Cl)ccc(F)c1Cl [crizotinib]
Procedure, shortened: as §1

[1] = compound: C[C@H](C1=CC=C(C=C1)C(=O)NC2=C3C=CNC3=NC=C2)N
Procedure, shortened: as §1

duvelisib = compound: C[C@H](Nc1ncnc2nc[nH]c12)c1cc2cccc(Cl)c2c(=O)n1-c1ccccc1 [duvelisib]
Procedure, shortened: as §1

gandotinib = compound: Cc1cc(Nc2cc(CN3CCOCC3)c3nc(C)c(Cc4ccc(Cl)cc4F)n3n2)n[nH]1 [gandotinib]
Procedure, shortened: as §1

tozasertib = compound: Cc1cc(Nc2cc(N3CCN(C)CC3)nc(Sc3ccc(NC(=O)C4CC4)cc3)n2)n[nH]1 [tozasertib]
Procedure, shortened: as §1

doramapimod = compound: Cc1ccc(-n2nc(C(C)(C)C)cc2NC(=O)Nc2ccc(OCCN3CCOCC3)c3ccccc23)cc1 [doramapimod]
Procedure, shortened: as §1

bafetinib = compound: Cc1ccc(NC(=O)c2ccc(CN3CC[C@H](N(C)C)C3)c(C(F)(F)F)c2)cc1Nc1nccc(-c2cncnc2)n1 [bafetinib]
Procedure, shortened: as §1

[2] = compound: Cc1cccc(CC(=O)N2CCc3c2ccc(-c2cn(C)c4ncnc(N)c24)c3F)n1
Procedure, shortened: as §1

nilotinib = compound: Cc1cn(-c2cc(NC(=O)c3ccc(C)c(Nc4nccc(-c5cccnc5)n4)c3)cc(C(F)(F)F)c2)cn1 [nilotinib]
Procedure, shortened: as §1

[3] = compound: Cc1nc(Nc2n[nH]c3c2CN(C(=O)N[C@H](CN(C)C)c2ccccc2)C3(C)C)c2sccc2n1
Procedure, shortened: as §1

dasatinib = compound: Cc1nc(Nc2ncc(C(=O)Nc3c(C)cccc3Cl)s2)cc(N2CCN(CCO)CC2)n1 [dasatinib]
Procedure, shortened: as §1

[4] = compound: Cc1ncc(-c2ccnc(Nc3ccc(S(C)(=O)=O)cc3)n2)n1C(C)C
Procedure, shortened: as §1

[5] = compound: Cn1cc(-c2ccc3c(c2)CCN3C(=O)Cc2cccc(C(F)(F)F)c2)c2c(N)ncnc21
Procedure, shortened: as §1

quisinostat = compound: Cn1cc(CNCC2CCN(c3ncc(C(=O)NO)cn3)CC2)c2ccccc21 [quisinostat]
Procedure, shortened: as §1

tipifarnib = compound: Cn1cncc1[C@@](N)(c1ccc(Cl)cc1)c1ccc2c(c1)c(-c1cccc(Cl)c1)cc(=O)n2C [tipifarnib]
Procedure, shortened: as §1

[6] = compound: NC(=O)Nc1cc(-c2cccc(F)c2)sc1C(=O)N[C@H]1CCCNC1
Procedure, shortened: as §1

[7] = compound: NC(=O)c1cnc(N[C@@H]2CCCC[C@@H]2N)nc1Nc1cccc(-n2nccn2)c1
Procedure, shortened: as §1

[8] = compound: NC1(c2ccc(-c3nc4ccn5c(=O)[nH]nc5c4cc3-c3ccccc3)cc2)CCC1
Procedure, shortened: as §1

UniProt P06493, sequence (P06493 whole entry, looked up): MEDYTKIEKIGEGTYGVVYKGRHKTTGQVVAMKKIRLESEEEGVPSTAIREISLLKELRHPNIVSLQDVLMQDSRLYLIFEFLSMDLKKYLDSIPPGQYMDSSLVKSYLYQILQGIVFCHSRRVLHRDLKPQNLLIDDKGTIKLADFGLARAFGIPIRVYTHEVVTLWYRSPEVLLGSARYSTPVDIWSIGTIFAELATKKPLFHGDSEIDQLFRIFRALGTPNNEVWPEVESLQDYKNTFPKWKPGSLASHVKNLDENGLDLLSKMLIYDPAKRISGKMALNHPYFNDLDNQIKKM
UniProt O95260, sequence (O95260 whole entry, looked up): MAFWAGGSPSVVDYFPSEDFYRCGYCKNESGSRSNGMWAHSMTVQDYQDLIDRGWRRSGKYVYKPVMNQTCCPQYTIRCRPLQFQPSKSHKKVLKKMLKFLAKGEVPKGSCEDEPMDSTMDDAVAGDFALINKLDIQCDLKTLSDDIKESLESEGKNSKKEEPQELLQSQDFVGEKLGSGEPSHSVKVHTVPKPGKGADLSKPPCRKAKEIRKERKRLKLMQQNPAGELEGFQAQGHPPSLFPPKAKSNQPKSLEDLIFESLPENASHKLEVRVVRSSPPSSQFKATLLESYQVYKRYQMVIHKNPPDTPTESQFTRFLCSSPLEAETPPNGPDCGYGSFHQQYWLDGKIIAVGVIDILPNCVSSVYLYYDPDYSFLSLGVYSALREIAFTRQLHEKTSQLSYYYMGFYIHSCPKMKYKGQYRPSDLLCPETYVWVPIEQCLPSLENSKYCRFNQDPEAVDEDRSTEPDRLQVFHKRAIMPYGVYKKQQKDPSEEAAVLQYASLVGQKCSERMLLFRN
UniProt P15313, sequence (P15313 whole entry, looked up): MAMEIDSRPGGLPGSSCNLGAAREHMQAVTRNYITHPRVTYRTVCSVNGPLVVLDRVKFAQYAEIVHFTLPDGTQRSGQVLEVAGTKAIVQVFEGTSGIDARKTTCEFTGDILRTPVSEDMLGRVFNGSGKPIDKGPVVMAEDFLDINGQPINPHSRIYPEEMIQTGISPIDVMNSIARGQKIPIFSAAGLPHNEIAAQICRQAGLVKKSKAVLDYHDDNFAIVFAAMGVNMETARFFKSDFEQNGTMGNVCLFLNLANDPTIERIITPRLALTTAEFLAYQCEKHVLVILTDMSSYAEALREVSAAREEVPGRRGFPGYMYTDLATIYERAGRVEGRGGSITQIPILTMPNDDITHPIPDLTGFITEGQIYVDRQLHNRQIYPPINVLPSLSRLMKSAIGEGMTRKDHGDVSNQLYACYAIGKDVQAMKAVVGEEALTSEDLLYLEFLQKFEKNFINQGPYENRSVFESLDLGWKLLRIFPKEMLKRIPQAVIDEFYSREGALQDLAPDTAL
UniProt P08962, sequence (P08962 whole entry, looked up): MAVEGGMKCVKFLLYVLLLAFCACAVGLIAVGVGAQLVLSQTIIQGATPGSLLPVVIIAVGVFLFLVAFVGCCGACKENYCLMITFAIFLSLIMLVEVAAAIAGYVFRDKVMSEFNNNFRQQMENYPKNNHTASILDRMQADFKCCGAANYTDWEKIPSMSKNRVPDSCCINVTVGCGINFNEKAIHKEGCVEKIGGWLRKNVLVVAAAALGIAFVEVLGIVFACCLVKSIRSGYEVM
UniProt P21127, sequence (P21127 whole entry, looked up): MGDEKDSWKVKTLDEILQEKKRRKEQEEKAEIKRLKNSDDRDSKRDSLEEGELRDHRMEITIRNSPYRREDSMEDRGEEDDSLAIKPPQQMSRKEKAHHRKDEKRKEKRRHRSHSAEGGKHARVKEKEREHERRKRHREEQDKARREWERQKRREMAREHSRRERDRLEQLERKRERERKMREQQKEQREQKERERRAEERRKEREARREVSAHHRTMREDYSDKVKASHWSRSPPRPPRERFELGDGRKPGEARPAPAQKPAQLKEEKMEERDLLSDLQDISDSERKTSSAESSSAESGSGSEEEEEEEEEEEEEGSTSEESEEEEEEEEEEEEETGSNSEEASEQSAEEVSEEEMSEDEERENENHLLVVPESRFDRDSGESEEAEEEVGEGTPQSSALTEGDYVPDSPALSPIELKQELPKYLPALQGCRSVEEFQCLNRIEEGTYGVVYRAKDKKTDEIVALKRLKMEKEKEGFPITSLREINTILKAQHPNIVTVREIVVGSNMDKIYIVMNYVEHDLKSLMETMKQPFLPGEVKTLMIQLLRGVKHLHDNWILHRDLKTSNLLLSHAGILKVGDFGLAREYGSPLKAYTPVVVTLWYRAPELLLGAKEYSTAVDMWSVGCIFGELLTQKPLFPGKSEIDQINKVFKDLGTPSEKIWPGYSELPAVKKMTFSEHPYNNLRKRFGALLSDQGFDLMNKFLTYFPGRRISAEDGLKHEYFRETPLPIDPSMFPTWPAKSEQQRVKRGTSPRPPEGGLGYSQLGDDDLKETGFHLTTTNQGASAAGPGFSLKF
UniProt Q7Z3E2, sequence (Q7Z3E2 whole entry, looked up): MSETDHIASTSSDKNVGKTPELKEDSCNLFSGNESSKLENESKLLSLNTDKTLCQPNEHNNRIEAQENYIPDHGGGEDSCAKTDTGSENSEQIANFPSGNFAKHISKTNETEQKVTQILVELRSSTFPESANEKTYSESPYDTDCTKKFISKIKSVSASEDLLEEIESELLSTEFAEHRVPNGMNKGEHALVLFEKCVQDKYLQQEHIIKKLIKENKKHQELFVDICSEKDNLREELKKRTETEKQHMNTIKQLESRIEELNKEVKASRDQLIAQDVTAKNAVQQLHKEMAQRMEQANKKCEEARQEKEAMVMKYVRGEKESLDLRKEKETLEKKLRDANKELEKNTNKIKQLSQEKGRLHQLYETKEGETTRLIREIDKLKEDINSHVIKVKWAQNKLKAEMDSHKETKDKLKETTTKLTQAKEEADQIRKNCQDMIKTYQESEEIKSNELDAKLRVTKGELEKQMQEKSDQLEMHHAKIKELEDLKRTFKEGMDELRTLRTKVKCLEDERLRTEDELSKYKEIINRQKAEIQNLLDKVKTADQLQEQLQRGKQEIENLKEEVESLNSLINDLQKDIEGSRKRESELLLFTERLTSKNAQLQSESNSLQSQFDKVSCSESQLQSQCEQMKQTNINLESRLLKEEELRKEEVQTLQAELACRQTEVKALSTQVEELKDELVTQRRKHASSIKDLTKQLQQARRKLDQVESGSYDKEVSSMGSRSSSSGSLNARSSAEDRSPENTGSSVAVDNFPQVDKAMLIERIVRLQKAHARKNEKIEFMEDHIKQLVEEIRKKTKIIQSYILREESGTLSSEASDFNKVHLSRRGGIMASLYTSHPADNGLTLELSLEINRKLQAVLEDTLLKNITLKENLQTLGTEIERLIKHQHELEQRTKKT
UniProt Q8WUX2, sequence (Q8WUX2 whole entry, looked up): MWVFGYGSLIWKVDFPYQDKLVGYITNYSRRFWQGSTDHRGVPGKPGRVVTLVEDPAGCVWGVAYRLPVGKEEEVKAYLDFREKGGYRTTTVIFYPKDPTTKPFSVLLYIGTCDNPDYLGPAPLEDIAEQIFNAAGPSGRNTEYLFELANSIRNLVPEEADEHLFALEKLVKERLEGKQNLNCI
UniProt Q8N960, sequence (Q8N960 whole entry, looked up): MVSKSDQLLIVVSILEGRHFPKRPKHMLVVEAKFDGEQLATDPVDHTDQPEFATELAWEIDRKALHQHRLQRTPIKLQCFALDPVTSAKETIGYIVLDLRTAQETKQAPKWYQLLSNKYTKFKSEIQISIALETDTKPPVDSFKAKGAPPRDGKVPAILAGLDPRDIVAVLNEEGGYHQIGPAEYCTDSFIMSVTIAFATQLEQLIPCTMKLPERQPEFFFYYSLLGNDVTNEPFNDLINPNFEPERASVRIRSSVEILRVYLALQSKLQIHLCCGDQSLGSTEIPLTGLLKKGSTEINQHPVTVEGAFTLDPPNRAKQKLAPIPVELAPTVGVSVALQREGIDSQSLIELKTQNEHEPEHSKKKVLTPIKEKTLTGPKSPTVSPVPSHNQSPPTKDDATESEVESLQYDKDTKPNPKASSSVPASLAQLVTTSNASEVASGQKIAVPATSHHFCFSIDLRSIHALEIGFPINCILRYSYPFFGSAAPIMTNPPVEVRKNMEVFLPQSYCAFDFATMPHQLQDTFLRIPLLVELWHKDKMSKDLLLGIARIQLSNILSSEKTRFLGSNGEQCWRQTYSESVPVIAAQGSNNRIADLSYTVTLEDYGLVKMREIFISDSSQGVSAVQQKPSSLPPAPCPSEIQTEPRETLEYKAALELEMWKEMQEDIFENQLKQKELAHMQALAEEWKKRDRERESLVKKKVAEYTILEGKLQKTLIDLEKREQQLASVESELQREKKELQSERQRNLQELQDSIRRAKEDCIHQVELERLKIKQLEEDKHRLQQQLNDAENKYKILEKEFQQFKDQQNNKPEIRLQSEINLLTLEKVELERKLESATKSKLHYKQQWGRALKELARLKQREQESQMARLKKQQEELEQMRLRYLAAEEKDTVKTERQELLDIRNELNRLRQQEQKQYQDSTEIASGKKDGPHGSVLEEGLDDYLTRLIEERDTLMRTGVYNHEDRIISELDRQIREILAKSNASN
UniProt O15155, sequence (O15155 whole entry, looked up): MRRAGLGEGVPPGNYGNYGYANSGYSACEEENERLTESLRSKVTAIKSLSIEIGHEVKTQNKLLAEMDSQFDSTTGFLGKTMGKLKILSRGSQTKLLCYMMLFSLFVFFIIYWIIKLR

Target	log2 fold change (lapatinib)	log2 fold change (pictilisib)	log2 fold change (crizotinib)	log2 fold change [1]	log2 fold change (duvelisib)	log2 fold change (gandotinib)	log2 fold change (tozasertib)	log2 fold change (doramapimod)	log2 fold change (bafetinib)	log2 fold change [2]	log2 fold change (nilotinib)	log2 fold change [3]	log2 fold change (dasatinib)	log2 fold change [4]	log2 fold change [5]	log2 fold change (quisinostat)	log2 fold change (tipifarnib)	log2 fold change [6]	log2 fold change [7]	log2 fold change [8]
CDK1 (UniProt P06493)	-0.012	-0.021	-0.041	-0.018	0.031	-0.224	0.001	0.019	-0.016	-0.022	-0.026	0.018	-0.027	0.067	-0.02	0.003	0.015	0.012	0.127	0.015
CD63 (UniProt P08962)	0.006	-0.256	0.036	-0.415 (active)	0.025	0.209	0.013	0.077	-0.08	0.074	-0.053	0.098	-0.034	-0.032	0.005	-0.08	0.126	-0.006	-0.043	-0.009
CHD3 isoform 3 (UniProt Q12873)	-0.022	-0.02	0.009	0.014	-0.022	-0.013	-0.002	0.028	-0.047	0.033	0.036	-0.004	-0.033	-0.047	0.032	0.005	0.014	0.029	-0.002	0.008
BCKDK (UniProt O14874)	-0.056	-0.028	0.096	-0.038	-0.008	-0.095	-0.039	-0.033	0.012	-0.003	0.008	0.001	0.023	-0.061	0.058	0.094	-0.058	-0.092	-0.029	0.052
CDK11B (UniProt P21127)	-0.017	-0.006	0.461 (active)	-0.012	0	0.399 (active)	0.02	0.031	-0.042	0.007	-0.006	-0.015	-0.028	0.087	0.068	-0.023	0.01	0.018	0.009	-0.018
CCAR2 (UniProt Q8N163)	0.002	-0.061	-0.067	-0.009	-0.015	0.058	0.026	0.022	-0.011	0.06	-0.001	-0.016	-0.069	-0.017	0.018	-0.033	-0.013	0.027	0.014	-0.007
CHAC2 (UniProt Q8WUX2)	0.038	-0.011	0.003	0.57 (active)	0.038	-0.161	0.015	-0.01	-0.018	-0.198	0.004	0.043	-0.022	-0.024	0.036	-0.066	0.041	0.019	0.017	-0.027
BET1 (UniProt O15155)	-0.051	-0.034	-0.004	-0.004	0.01	-0.006	0	0.03	-0.056	0.03	0.038	0.052	-0.015	-0.011	0	0.023	-0.063	-0.005	-0.057	-0.005
CCDC186 (UniProt Q7Z3E2)	-0.056	-0.004	0.006	0.295 (active)	0.022	-0.061	0	-0.01	-0.047	-0.064	-0.046	-0.056	-0.014	0.03	0.043	-0.03	-0.01	0.033	-0.017	0.001
ATE1 isoform 2 (UniProt O95260)	0.021	-0.058	0.024	-0.089	-0.051	0.076	-0.003	-0.071	-0.093	0.029	-0.099	-0.006	0.069	-0.032	0.017	-0.014	0.025	0.034	-0.002	0.014
CEP120 (UniProt Q8N960)	-0.076	-0.007	-0.034	-0.105	0.005	0.016	-0.096	0.107	-0.257	0.129	0.524 (active)	-0.186	0	-0.251	-0.001	-0.067	0.16	0.013	0.024	-0.151
ATP6V1B1 (UniProt P15313)	-0.028	-0.028	-0.035	-0.232	-0.001	0.099	0	0.042	-0.044	0.129	-0.024	0.029	0.034	-0.045	-0.021	-0.029	-0.036	0.01	0.019	0.008
